The results in this text go back to PubChem BioAssay.

In the assay the test system is Noggin (protein binding on small-molecule microarray). The assay is described as follows: small molecules binding Noggin protein – biochemical, 635/667 nm fluorescence, primary screen (AID 1095).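 Note: score merges 667 nm feature fluorescence with signal to noise over triplicate slides.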 The conditions noted are these: 635 nm fluorescence, higher = more signal.
In the case of `COc1ccc([Si](C)(C)[C@@H]2[C@@H](CCn3cc([C@H](O)c4ccccc4)nn3)O[C@]3(C(=O)N(Cc4ccc(N5CCC5=O)cc4)c4ccccc43)[C@H]2C)cc1`, the composite z-score came to 1.13.

In turn, `C=CCC(OC(C)=O)[C@@H]1[C@@H](N(Cc2ccc(-c3cccc(C(F)(F)F)c3)o2)C(=O)c2ccc(C)cc2)c2cc(OCCCO)ccc2N1C(=O)c1ccc2ccccc2c1` (stereo partly drawn) registered a composite z-score of 0.485.

As for `C=CCC(OC(C)=O)[C@@H]1[C@@H](N(Cc2cccc3ccccc23)C(=O)Cc2ccc(F)cc2)c2cc(OCCCO)ccc2N1C(=O)c1ccc2ccccc2n1` (stereo partly drawn), the composite z-score is -0.283.

As to `C[C@H]1NC(=O)[C@@]23C(=O)N[C@@H](Cc4ccccc4)C2[C@H](C)[C@@]2(C)O[C@H]2C3/C=C/C/C=C\CNC(=O)[C@H](Cc2ccccc2)NC1=O` (stereo partly drawn), the composite z-score amounted to 1.22.

Molecule `CCCCCCCCCCC(O)C1C=CC2C(=O)N(C)C(=O)C2N1Nc1ccc([N+](=O)[O-])cc1[N+](=O)[O-]` (stereo not drawn) registered a composite z-score of -0.894.

As to `NCCCCCCNC(=O)[C@@H]1C[C@@H]2C(=O)N[C@@H](CCCCN)C(=O)N2[C@@H]1c1cccc(OCCO)c1`, the composite z-score was found to be 0.763.

In turn, `N#Cc1ccc(C(O)C2C=CC3C(=O)N(c4ccccc4)C(=O)C3N2Nc2ccccc2)cc1` (stereo not drawn) registered a composite z-score of -0.383.

As for `CC1=C([C@H](O)CCc2ccccc2)[C@H](CO)[C@@H]2C(=O)N(C)C(=O)[C@@H]2C1`, the composite z-score was 0.296.

With `CCOC(=O)C1=CC[C@@H](c2cccc(Cl)c2)N(S(=O)(=O)c2ccc(C)cc2)C1`, the composite z-score is 0.0745.

In turn, `COCCOC(=O)N1C(=O)[C@@]2(c3cc(C#Cc4ccc(OC)cc4)ccc31)[C@H](C(=O)Nc1nc3ccccc3s1)[C@H]1C(=O)O[C@H](c3ccccc3)[C@H](c3ccccc3)N1[C@@H]2c1ccc(O)cc1` showed a composite z-score of 1.55.

`COc1ccc(C#Cc2ccc3c(c2)[C@]2(C(=O)N3)[C@H](c3ccc(O)cc3)N3[C@H](c4ccccc4)[C@H](c4ccccc4)OC(=O)[C@H]3[C@@H]2C(=O)O)cc1` yielded a composite z-score of -0.28.

The molecule `CC(C)C[C@@H]1NC(=O)[C@@H]2C[C@H](C(=O)NCCCCCN)[C@H](c3ccc(O)cc3)N2C1=O` registered a composite z-score of 1.47.

`CN1C(=O)C2C=CC(C(O)c3ccc(F)cc3)N(Nc3ccccc3)C2C1=O` (stereo not drawn) came in with a composite z-score of 0.447.

On to `CCC[C@@H]1C[C@@]1(CCC)[C@@H](NC(=O)OCc1ccccc1)c1ccc(-c2ccccc2)cc1`, for which the composite z-score was -0.0553.

In turn, `COc1ccc(NC(=O)O[C@H]2[C@H](OC(=O)Nc3ccccc3)[C@H](OC(=O)Nc3ccccc3)[C@@H](OC)O[C@@H]2CO)cc1` had a composite z-score of 0.691.

The molecule `CC(C)[Si](C#C[Si](C(C)C)(C(C)C)C(C)C)(O[C@H](C)c1cn([C@H](CO)Cc2ccccc2)nn1)C(C)C` registered a composite z-score of -0.0066.

Molecule `[N-]=[N+]=NCc1ccccc1[C@@H]1OC(c2ccc(OCCCO)cc2)=N[C@]1(CCS(=O)(=O)c1ccccc1)C(=O)NCC(O)CO` (stereo partly drawn) displayed a composite z-score of 1.

`CCC(CC)C(O)C1C=CC2C(=O)N(c3ccccc3)C(=O)C2N1Nc1ccc(C(C)C)cc1` (stereo not drawn) returned a composite z-score of 0.152.

For `C=C(C)C1CCC(C(O)C2C=CC3C(=O)N(C)C(=O)C3N2N2CCCCC2)CC1` (stereo not drawn), the composite z-score was 0.758.

The molecule `O=C1NC(=O)C2C1C=CC(C(O)c1cccc3ccccc13)N2Nc1ccc(Cl)cc1Cl` (stereo not drawn) showed a composite z-score of -0.339.

Take `C=CCOC(=O)[C@H]1[C@@H]2C(=O)O[C@@H](c3ccccc3)[C@@H](c3ccccc3)N2[C@@H](c2ccc(OCCOC(=O)[C@@H]3C[C@@H]4C(=O)N[C@@H](CCCCN(C)C)C(=O)N4[C@@H]3c3ccc(O)cc3)cc2)[C@]12C(=O)Nc1ccccc12`: the composite z-score amounted to 1.7.

The molecule `CCOC(=O)C1=CC[C@@H](c2ccccc2C(F)(F)F)N(S(=O)(=O)c2ccc(C)cc2)[C@H]1c1ccc(C#N)cc1` displayed a composite z-score of 0.292.

`CCCNC(=O)[C@@H]1c2ccccc2C(=O)N(C(C)C)[C@H]1c1ccc(CO)cc1` displayed a composite z-score of -0.231.
